Assay [1] in a line: Primary redox qHTS assay for identification of artifact compounds. (AID 1845223).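 Further: 0% = DMSO and 100% = reference compound.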 A digest of the protocol:
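Redox-cycling detection via DTT (250 uM final) oxidation coupled to Amplex Red (25 uM)/HRP (250 mU/mL) in HBSS. 15 min preincubation plus 30 min after DTT, room temperature. Ex/Em 525/598 nm; 4-parameter Hill fit against DMSO and 10 uM DA3003.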
Background: qHTS replaces the single test concentration by a dilution series.

Assay [2] in a line: qHTS drug screen for cell cycle checkpoint inhibitors in PARPi-resistant BRCA-mutant ovarian cancer cell lines. (AID 1963452; calls by dose curve; further: potency means the concentration at half of the fitted maximal effect). The conditions noted are these: PEO1/OlaR viability, CellTiter-Glo luminescence, 96 h; for Z-AUC: stronger effect = lower value. An outline of the steps:
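PEO1, PEO4 and PEO1/OlaR ovarian cancer cells, 600 per well, exposed 96 h at 37C to a dilution series. Viability read by CellTiter-Glo luminescence, normalized to DMSO and empty wells; activity summarized as Z-AUC.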

Where [3] appears, read: measured here: PEO1 parental Z-AUC.

Molecules are shown by their SMILES. Results filed as inconclusive are left out. Active and inactive are the calls of the source. Unless noted, the call rests on the fitted dose curve; in most records, active means well fitted activation curve with a large enough effect; inconclusive means small, poorly fitted or top-dose-only effect; inactive means flat fitted curve, though single readings scatter.

`CCN1C(C)(C)CC(Oc2ccc(C(=O)Nc3ccc(NC(=O)Nc4cc(C(C)(C)C)on4)cc3)nc2)CC1(C)C`: the Potency result in assay [1] was “inactive”.

As for `CC(C)=CCCC1(C)C2CCC1(C)C(O)C2` (stereo unspecified), the Potency result in assay [1] is “inactive”.

On to `Cc1ccc(-c2ncc[nH]2)cc1NC(=O)c1ccc(OCc2ccccn2)cc1`, for which, in assay [1], the Potency result is “inactive”.

Take `Fc1ccc(CN2CCC(Nc3ccc(C(F)(F)F)nn3)CC2)cc1F`: the Potency result in assay [1] is “inactive”.

For the molecule `O=C1NC(=O)C(c2cnc3ccccn23)=C1c1cn2c3c(cc(F)cc13)CN(C(=O)N1CCCCC1)CC2`, the Potency result in assay [1] was “inactive”. Besides, in assay [2], the Potency was 174 nM (active). The Z-AUC in assay [2] (setting [3]) was -1.85; in assay [2] (measured here: PEO4 Z-AUC), -1.33.

For `C=CC(=O)N1CCC[C@@H](n2nc(-c3cccc(C(=O)Nc4ccc(C(C)C)c(C)c4)c3)c3c(N)ncnc32)C1`, in assay [1], the Potency entry was “inactive”.

Consider `CC(=O)Nc1nc(C)c(-c2nc(N3CCCC(O)C3)no2)s1` (stereo unspecified), for which the Potency result in assay [1] was “inactive”.

As for `O=C(NCCCNc1nc(Nc2cccc(CN3CCOCC3)c2)ncc1C1CC1)C1CCC1`, in assay [1], the Potency result is “inactive”. Moreover, the Z-AUC is -0.249 (inactive) in assay [2], -0.12 in assay [2] (setting [3]) and -0.429 in assay [2] (measured here: PEO4 Z-AUC).

For `O=C(CCl)Nc1cccc(NC2=NS(=O)(=O)c3ccccc32)c1`, the Potency entry in assay [1] was “inactive”. The figures for the Z-AUC in assay [2], in assay [2] (setting [3]) and in assay [2] (measured here: PEO4 Z-AUC) were -0.599 (inactive), -0.67 and -0.526, respectively.

In the case of `c1ccc(-c2ccc(CNc3nc(-c4ccccn4)nnc3-c3ccccc3)cc2)cc1`, the Potency result in assay [1] is “inactive”. Besides, the Z-AUC was -1.09 (inactive) in assay [2], -0.646 in assay [2] (setting [3]) and -0.501 in assay [2] (measured here: PEO4 Z-AUC).

For `O=C(Nc1ccnc(NC(=O)C2CC2)c1)c1c(Cl)cccc1Cl`, the Potency entry in assay [1] was “inactive”. Besides, the Z-AUC in assay [2] is -1.13 (inactive); in assay [2] (setting [3]), -0.966; in assay [2] (measured here: PEO4 Z-AUC) it was -0.923.

Regarding `FC(F)(F)c1ccc(/C=C/c2nc(COc3ccc(CCCCn4ccnn4)cc3)co2)cc1`, the Potency entry in assay [1] was “inactive”. The Potency in assay [2] is 195 nM (active). Moreover, the Z-AUC was -3.45 in assay [2] (setting [3]) and -2.45 in assay [2] (measured here: PEO4 Z-AUC).

Turning to `COc1cccc(-c2cc(F)ccc2C2Cc3nc(N)nc(C)c3C(=O)N2)n1` (stereo unspecified), the Potency entry in assay [1] is “inactive”. For the same molecule, the values for the Z-AUC in assay [2], in assay [2] (setting [3]) and in assay [2] (measured here: PEO4 Z-AUC) were -1.35 (inactive), -1.35 and -0.552, respectively.

For the molecule `Cc1cc(C(=O)Nc2cc(Nc3ccc4c(/C=C/c5ccccn5)n[nH]c4c3)ccc2F)n(C)n1`, in assay [1], the Potency result was “inactive”. Further, the Z-AUC in assay [2] was -1.04 (inactive); in assay [2] (setting [3]) it was -0.196; in assay [2] (measured here: PEO4 Z-AUC), -0.912.

As to `Cc1c(NC(=O)c2cc3c(s2)CCCC3)cccc1-c1cn(C)c(=O)c(Nc2ccc(C3C(=O)N(C)CCN3C)cc2)n1` (stereo unspecified), the Potency result in assay [1] is “inactive”. Also, the Z-AUC in assay [2] was 1.18 (inactive); in assay [2] (setting [3]) it was 0.426; in assay [2] (measured here: PEO4 Z-AUC) it was 0.277.

In the case of `Cc1ccc(NC(=O)c2ccc(CN3CCNCC3)cc2)cc1Nc1nccc(-c2cccnc2)n1`, the Potency result in assay [1] was “inactive”. Besides, the Z-AUC in assay [2] was 0.805 (inactive); in assay [2] (setting [3]) it was 0.225; in assay [2] (measured here: PEO4 Z-AUC) it was 0.453.

For the origin of these results see PubChem BioAssay (NCATS).
